# In article PMC7862700, “An all-to-all approach to the identification of sequence-specific readers for epigenetic DNA modifications on cytosine”:
# Legend:
# Assay in all cases: DAPPL (digital affinity profiling via proximity ligation, sequencing); 10 mM Tris-HCl pH 7.5, 50 mM NaCl, 1 mM DTT, 4% glycerol, room temperature, 30 min; GST-TFs on glutathione beads, 16-mer random dsDNA library, 0.1% formaldehyde crosslink after washing; high values mean tight binding
# Settings in all cases: protein: recombinant; tags: N-terminal GST; dsDNA, one strand shown
# FLI1 = target: T1, FLI1 (Homo sapiens, UniProt Q01543 1-452)
# T1 sequence: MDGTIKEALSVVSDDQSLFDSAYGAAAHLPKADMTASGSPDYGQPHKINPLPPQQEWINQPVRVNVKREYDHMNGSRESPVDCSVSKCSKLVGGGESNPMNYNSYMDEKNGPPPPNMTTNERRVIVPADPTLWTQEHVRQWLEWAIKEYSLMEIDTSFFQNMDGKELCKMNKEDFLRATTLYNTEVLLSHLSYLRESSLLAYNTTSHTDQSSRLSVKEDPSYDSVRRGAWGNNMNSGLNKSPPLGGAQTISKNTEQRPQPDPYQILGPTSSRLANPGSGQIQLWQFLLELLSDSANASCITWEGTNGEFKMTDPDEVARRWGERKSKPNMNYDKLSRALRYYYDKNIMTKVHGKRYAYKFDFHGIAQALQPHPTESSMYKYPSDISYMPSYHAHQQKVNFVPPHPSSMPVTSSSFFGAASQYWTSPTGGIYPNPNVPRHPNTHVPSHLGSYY
# Outline: (§1)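 Yeast served to express human transcription factors as GST fusions, which were then captured on glutathione beads and labelled with DNA barcodes. Pooled with a tag-only sample, they were incubated with 200 nmole of a 16-mer random double-stranded DNA library for 30 min at room temperature in Tris/NaCl/DTT/glycerol buffer, washed, crosslinked with 0.1% formaldehyde, ligated by proximity, amplified by PCR and sequenced. Dividing each hexamer's read frequency for a factor by its frequency for the tag-only sample gives the binding signal.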
# GABPA = target: T2, GABPA (Homo sapiens, UniProt Q06546 1-454)
# T2 sequence: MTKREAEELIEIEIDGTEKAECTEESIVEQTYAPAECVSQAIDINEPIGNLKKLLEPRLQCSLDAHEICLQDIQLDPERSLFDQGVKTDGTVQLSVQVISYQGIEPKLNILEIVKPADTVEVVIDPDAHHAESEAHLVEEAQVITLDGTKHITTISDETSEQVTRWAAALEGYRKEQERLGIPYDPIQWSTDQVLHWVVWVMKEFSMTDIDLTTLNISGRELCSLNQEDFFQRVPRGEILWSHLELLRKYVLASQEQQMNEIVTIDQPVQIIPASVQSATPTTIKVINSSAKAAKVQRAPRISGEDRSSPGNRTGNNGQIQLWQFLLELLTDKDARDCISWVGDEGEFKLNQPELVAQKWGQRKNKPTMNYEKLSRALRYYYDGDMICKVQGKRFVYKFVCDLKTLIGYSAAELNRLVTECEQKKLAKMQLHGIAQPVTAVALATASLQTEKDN
# Outline: as §1
# ERG = target: T3, ERG (Homo sapiens, UniProt P11308 1-479)
# T3 sequence: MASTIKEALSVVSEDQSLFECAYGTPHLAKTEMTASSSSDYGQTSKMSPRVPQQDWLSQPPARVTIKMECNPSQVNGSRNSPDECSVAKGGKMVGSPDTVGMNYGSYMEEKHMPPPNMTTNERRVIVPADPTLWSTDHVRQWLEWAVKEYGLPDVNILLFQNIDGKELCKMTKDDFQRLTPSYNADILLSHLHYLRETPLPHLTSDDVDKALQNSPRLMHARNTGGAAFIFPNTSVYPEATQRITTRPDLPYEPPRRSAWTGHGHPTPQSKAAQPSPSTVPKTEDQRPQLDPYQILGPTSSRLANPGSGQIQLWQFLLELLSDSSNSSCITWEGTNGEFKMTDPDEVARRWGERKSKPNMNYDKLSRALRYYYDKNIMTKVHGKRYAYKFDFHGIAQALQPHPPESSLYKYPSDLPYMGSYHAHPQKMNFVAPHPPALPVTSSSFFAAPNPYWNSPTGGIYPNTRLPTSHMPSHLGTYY
# Outline: as §1
# ELF1 = ELF1 (Homo sapiens, UniProt P32519 1-619)
# Sequence of ELF1 (P32519 whole entry): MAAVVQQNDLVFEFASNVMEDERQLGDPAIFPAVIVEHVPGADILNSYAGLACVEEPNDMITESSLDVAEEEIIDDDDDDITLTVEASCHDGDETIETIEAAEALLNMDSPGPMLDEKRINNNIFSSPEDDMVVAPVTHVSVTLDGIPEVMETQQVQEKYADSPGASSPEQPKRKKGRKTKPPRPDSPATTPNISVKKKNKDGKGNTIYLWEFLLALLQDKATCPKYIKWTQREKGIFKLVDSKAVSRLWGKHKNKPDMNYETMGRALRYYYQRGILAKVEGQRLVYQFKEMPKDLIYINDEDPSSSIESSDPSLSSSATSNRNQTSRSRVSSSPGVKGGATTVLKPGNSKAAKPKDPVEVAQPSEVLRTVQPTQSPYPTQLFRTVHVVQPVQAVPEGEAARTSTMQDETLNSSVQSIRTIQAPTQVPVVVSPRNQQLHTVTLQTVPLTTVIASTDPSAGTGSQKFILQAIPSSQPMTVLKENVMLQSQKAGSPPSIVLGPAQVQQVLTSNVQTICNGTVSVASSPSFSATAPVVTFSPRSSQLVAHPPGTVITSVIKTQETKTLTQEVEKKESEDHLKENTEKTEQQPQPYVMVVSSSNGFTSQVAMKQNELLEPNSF
# Outline: as §1
# EHF = target: T4, EHF (Homo sapiens, UniProt Q9NZC4 1-300)
# T4 sequence: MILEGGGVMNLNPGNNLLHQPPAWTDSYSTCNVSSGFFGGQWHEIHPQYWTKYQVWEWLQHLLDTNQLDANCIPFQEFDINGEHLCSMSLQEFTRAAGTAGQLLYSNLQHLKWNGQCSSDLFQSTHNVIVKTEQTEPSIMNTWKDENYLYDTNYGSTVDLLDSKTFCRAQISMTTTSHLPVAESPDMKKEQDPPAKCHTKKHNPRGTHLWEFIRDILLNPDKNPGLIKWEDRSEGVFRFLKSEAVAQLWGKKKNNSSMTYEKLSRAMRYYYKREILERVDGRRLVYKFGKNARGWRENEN
# Outline: as §1
# SPIC = target: T5, SPIC (Homo sapiens, UniProt Q8N5J4 1-248)
# T5 sequence: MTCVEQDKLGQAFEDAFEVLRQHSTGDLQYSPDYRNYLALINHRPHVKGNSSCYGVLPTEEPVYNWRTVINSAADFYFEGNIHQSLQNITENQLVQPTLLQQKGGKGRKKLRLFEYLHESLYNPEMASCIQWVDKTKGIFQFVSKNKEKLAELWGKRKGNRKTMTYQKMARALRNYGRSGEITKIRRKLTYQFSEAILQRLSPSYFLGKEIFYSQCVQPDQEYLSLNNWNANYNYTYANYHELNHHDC
# Outline: as §1
# ELF4 = ELF4 (Homo sapiens, UniProt Q99607 1-663)
# Sequence of ELF4 (Q99607 whole entry): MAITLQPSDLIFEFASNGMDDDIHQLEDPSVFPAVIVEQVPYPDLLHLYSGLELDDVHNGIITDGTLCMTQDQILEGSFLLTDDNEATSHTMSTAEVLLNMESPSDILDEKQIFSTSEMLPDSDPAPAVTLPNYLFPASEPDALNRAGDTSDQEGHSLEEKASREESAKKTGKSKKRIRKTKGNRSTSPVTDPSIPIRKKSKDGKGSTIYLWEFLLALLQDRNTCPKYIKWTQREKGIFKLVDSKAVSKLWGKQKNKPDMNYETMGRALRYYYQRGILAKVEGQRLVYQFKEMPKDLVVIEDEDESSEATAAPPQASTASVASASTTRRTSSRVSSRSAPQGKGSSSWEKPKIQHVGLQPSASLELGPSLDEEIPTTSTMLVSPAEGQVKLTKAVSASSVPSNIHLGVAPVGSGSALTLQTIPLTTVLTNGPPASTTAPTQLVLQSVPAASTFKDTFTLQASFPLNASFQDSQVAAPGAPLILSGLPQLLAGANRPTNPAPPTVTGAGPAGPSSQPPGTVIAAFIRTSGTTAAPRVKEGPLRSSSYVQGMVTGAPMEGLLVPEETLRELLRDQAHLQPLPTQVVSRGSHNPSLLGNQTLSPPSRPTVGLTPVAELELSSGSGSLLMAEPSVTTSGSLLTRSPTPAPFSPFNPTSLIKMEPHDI
# Outline: as §1
# ELK4 = target: T6, ELK4 (Homo sapiens, UniProt P28324-2 1-405)
# T6 sequence: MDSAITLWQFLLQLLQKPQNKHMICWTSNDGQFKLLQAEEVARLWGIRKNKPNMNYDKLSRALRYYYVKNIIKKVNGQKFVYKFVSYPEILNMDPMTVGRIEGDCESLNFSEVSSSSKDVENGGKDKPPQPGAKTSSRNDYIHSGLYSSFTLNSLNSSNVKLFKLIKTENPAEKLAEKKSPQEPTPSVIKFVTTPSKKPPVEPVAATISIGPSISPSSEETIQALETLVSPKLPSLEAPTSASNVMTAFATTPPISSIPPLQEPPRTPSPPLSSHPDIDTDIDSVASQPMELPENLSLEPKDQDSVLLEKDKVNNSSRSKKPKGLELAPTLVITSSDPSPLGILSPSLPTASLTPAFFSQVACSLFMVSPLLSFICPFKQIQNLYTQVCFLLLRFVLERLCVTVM
# Outline: as §1
# ETV2 = target: T7, ETV2 (Homo sapiens, UniProt O00321 1-342)
# T7 sequence: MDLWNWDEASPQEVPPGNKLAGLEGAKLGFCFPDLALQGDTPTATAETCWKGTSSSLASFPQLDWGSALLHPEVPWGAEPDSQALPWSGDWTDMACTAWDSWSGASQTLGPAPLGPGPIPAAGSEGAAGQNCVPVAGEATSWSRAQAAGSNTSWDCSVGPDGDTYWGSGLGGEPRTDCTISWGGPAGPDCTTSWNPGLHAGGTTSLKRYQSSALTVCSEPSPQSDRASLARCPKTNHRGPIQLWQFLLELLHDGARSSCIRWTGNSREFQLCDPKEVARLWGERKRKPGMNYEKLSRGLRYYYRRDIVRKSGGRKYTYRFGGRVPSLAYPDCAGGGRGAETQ
# Outline: as §1
# ELF3 = target: T8, ELF3 (Homo sapiens, UniProt P78545 1-371)
# T8 sequence: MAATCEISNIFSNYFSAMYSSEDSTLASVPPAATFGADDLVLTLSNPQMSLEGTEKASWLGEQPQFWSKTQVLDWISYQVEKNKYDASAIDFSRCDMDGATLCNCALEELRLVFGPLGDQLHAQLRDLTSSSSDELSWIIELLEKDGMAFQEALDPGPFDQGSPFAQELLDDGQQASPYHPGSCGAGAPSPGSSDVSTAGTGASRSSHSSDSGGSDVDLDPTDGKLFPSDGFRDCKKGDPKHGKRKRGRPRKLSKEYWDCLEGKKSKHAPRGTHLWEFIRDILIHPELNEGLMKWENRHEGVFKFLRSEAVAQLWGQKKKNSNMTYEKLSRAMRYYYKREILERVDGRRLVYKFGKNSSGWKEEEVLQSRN
# Outline: as §1
# ETV3L = target: T9, ETV3L (Homo sapiens, UniProt Q6ZN32 1-361)
# T9 sequence: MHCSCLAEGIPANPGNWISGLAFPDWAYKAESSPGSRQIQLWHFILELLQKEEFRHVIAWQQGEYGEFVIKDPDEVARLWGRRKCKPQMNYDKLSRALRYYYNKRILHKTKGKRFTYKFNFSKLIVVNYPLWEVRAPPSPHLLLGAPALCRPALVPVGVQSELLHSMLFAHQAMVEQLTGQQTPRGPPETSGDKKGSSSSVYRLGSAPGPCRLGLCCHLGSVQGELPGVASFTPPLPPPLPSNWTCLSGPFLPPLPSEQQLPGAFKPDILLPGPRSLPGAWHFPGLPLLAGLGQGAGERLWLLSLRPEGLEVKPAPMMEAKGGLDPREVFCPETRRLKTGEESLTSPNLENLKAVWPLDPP
# Outline: as §1
# ETS2 = target: T10, ETS2 (Homo sapiens, UniProt P15036 1-469)
# T10 sequence: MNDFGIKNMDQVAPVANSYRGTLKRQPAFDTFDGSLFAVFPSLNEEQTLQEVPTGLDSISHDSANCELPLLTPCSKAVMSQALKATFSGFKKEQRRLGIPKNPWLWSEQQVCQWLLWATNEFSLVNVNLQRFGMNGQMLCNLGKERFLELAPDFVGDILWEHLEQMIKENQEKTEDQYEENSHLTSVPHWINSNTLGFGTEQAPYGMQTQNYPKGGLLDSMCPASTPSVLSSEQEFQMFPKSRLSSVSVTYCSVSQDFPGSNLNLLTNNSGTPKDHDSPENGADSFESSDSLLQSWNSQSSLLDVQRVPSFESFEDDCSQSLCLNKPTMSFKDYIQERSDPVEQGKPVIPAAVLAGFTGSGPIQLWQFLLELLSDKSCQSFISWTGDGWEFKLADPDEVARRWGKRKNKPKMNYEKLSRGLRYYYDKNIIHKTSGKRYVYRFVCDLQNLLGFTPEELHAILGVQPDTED
# Outline: as §1
# ETV7 = target: T11, ETV7 (Homo sapiens, UniProt Q9Y603 1-341)
# T11 sequence: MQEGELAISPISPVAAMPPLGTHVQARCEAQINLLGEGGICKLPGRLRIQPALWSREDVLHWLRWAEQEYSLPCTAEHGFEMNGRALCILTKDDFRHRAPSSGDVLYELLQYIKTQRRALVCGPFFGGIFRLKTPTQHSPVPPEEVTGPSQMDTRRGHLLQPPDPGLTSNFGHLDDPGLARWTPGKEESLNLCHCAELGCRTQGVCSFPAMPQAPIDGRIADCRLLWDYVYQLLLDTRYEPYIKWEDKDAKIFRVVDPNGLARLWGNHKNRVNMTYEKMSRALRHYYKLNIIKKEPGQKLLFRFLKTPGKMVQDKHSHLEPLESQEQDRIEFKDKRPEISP
# Outline: as §1
# ETV3 = target: T12, ETV3 (Homo sapiens, UniProt P41162-2 1-143)
# T12 sequence: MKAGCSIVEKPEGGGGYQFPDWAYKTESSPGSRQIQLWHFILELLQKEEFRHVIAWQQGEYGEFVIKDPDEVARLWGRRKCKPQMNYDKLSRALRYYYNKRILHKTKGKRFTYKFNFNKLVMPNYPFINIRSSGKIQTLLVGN
# Outline: as §1
# ETV6 = ETV6 (Homo sapiens, UniProt P41212 1-452)
# Sequence of ETV6 (P41212 whole entry): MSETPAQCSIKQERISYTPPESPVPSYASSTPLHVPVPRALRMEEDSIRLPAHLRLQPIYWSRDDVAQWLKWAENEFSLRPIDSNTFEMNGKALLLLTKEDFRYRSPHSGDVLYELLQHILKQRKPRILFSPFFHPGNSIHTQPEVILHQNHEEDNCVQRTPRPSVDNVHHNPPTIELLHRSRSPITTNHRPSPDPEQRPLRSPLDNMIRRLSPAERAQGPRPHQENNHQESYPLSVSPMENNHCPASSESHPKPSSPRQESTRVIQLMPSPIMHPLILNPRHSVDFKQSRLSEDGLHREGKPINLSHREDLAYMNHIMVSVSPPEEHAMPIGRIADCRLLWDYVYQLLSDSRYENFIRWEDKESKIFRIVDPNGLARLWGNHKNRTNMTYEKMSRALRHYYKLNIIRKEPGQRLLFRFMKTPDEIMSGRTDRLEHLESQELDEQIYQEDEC
# Outline: as §1
sequence,measurement,setting,value
CATGCG,binding signal,FLI1,"1.01 fold enrichment (6-mer frequency, TF over GST control)"
same,binding signal,GABPA,"1.06 fold enrichment (6-mer frequency, TF over GST control)"
same,binding signal,ERG,"1.03 fold enrichment (6-mer frequency, TF over GST control)"
same,binding signal,ELF1,"1.07 fold enrichment (6-mer frequency, TF over GST control)"
same,binding signal,EHF,"1.06 fold enrichment (6-mer frequency, TF over GST control)"
same,binding signal,SPIC,"1 fold enrichment (6-mer frequency, TF over GST control)"
same,binding signal,ELF4,"1.02 fold enrichment (6-mer frequency, TF over GST control)"
same,binding signal,ELK4,"1.11 fold enrichment (6-mer frequency, TF over GST control)"
same,binding signal,ETV2,"1 fold enrichment (6-mer frequency, TF over GST control)"
same,binding signal,ELF3,"1.29 fold enrichment (6-mer frequency, TF over GST control)"
same,binding signal,ETV3L,"1.01 fold enrichment (6-mer frequency, TF over GST control)"
same,binding signal,ETS2,"1 fold enrichment (6-mer frequency, TF over GST control)"
same,binding signal,ETV7,"1.21 fold enrichment (6-mer frequency, TF over GST control)"
same,binding signal,ETV3,"1.03 fold enrichment (6-mer frequency, TF over GST control)"
same,binding signal,ETV6,"1.16 fold enrichment (6-mer frequency, TF over GST control)"
